# Data reported in PubChem BioAssay (NCATS).
# Inconclusive results are not listed. Entries that show only a call come without a potency. Calls of active or inactive are those of the source. Unless noted, calls follow the shape of the dose curve; as a rule, active = well fitted curve in the direction sought with a large enough effect; inconclusive = small, poorly fitted or top-dose-only effect, or another doubt; inactive = no such curve, though single readings can be large; an effect the other way counts as inactive or inconclusive.
# Key:
# [1] = target: Voltage-gated inwardly rectifying potassium channel KCNH2 (Homo sapiens) (UniProt Q12809); experiment: qHTS Assay for Small Molecule Inhibitors of the Human hERG Channel Activity (AID 588834);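 also: lower thallium flux fluorescence means stronger hERG block; nearly all actives have a fitted effect of over 50% in size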; also: potency is read from the fitted curve at half-maximal effect
# In short: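 Step 1: BacMam hERG transduction of U2OS, 4 hrs RT. Step 2: overnight 37 °C, plate 2000 cells/well, 4 hr. Step 3: FluxOR load, compound 10 min, stimulate, read fluorescence.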
# [2] = target: Luciferin 4-monooxygenase (Photinus pyralis) (UniProt P08659); experiment: Biochemical firefly luciferase enzyme assay for NPC (AID 624030);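 also: purified P. pyralis luciferase at 10 nM with luciferin and ATP substrate; nearly all actives have a fitted effect of over 70% in size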
# In short: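 Purified P. pyralis luciferase at 10 nM in 50 mM Tris Acetate (final), luminescence read within 5 minutes of enzyme addition to compounds. Activity normalised to PTC124 versus DMSO; concentration-response curves classed by r2, magnitude and activity.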
# [3] = S16 Schwann cell viability assay (CellTiter-Glo assay) (AID 624031);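 also: native untransfected S16 rat Schwann cells; cellular ATP luminescence as a viability measure; nearly all actives have a fitted effect of over 70% in size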
# In short: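 Parental S16 cells, 24 h compound, 37 °C. ATP-luminescence viability; DMSO = 0% activity, empty wells as reference; curves classified by fit quality and efficacy.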
# [4] = S16 Schwann cell PMP22 intronic element firefly luciferase assay (AID 624032); also: nearly all actives have a fitted effect of over 30% in size; also: potency is read from the fitted curve at half-maximal effect
# In short: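 Rat S16 Schwann cells stably carrying firefly luciferase driven by a PMP22 intronic element, in 10% FBS, treated 24 h at 37 C. ONE-Glo luminescence normalized to PTC124 control and DMSO (0%); curves classed by r2, magnitude and activity.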
# [5] = Cytotoxicity counterscreen for NFkB agonists and antagonists (AID 624476);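 also: cells exposed to compound for 48 hours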; also: potency is read from the fitted curve at half-maximal effect
# [6] = qHTS Assay for Identification of Small Molecule Agonists for NFkB Signaling Pathway. (AID 624478);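 also: compounds tested together with TNF alpha at its EC50 of 10 pM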
# In short: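 Compounds were added with 10 pM TNF alpha (EC50 level) to ME-180 NFkB-bla cells in low-serum Opti-MEM and incubated 5 hrs at 37 C. Beta-lactamase FRET read-out used 405 nm excitation and 460 and 530 nm emission.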
# [7] = qHTS Assay for Identification of Small Molecule Antagonists for NFkB Signaling Pathway. (AID 624479; calls by dose curve;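 also: pathway stimulated with TNF alpha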; also: potency is read from the fitted curve at half-maximal effect)
# [8] = Cell Proliferation Assay against the TMD8 Cell Line (AID 651645); settings: TMD8 DLBCL cell line proliferation/viability; at 46.1 µM (top of the series);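 also: cells exposed to compound for 48 h before reading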
# In short: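 500 TMD8 cells/well, RPMI + Glutamax, no phenol red, 5% FBS; cpd added immediately; 48 h, 37C, 5% CO2; CellTiter-Glo, luminescence. Controls: DMSO = 100%, bortezomib 9.2 uM final = 0%.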
# [9] = Cell Proliferation Assay against the HBL1 Cell Line (AID 651646); settings: HBL1 DLBCL cells; at 46.1 µM (top of the series);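 also: cells exposed to compound for 48 h before reading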
# In short: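 HBL1, 500 cells/well, RPMI no phenol red + 5% FBS; cpd pinned, 48 h 37C/5% CO2; CellTiter-Glo, 15 min RT, luminescence. % activity: DMSO = 100%, bortezomib 9.2 uM final = 0%.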
# [10] = S16 Schwann cell PMP22 intronic element beta-lactamase assay (AID 624044; calls by dose curve; also: nearly all actives have a fitted effect of over 15% in size; also: potency is read from the fitted curve at half-maximal effect)
# In short: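 Beta-lactamase reporter under a PMP22 intronic regulatory element in stable S16 rat Schwann cells; 24 h compound exposure. 460 nm blue signal normalized between DMSO (0%) and potassium clavulanate, with 535 nm FRET tracking viability; curves classed by r2 and response.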
# [11] = Cell Proliferation Assay against the TMD8 Cell Line (Caspase readout at 16 hrs) (AID 651712)
# In short: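 Caspase-Glo luminescence after 16 h compound exposure of TMD8 cells, 37 °C, 5% CO2. Medium: RPMI without phenol red, 5% FBS. Normalisation: DMSO = 0%, bortezomib 9.2 uM final = 100%.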
# [12] = target: Retinoic acid receptor RXR-alpha (Homo sapiens) (UniProt P19793); experiment: qHTS assay for small molecule antagonists of retinoid X receptor alpha signaling (AID 588546; active = well fitted inhibition curve with a large enough effect in the signal ratio, with a control signal flat, not every such curve was filed as active; the % refers to the signal ratio;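 also: cells stimulated with 9-cis-retinoic acid as agonist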); settings: HEK293T RXRa-UAS-bla, beta-lactamase ratio, antagonist mode
# In short: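 Beta-lactamase reporter inhibition, read as CCF4 fluorescence ratio (ex 405, em 460/530 nm) after 2 h at RT. HEK293T UAS-bla cells, 2500/well, were stimulated with 9-cis-RA at 500 or 100 nM final alongside test compound for 18 h at 37 C.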
# [13] = target: Thyroid hormone receptor beta (Homo sapiens) (UniProt P10828); experiment: qHTS assay for small molecule antagonists of thyroid hormone receptor beta signaling (AID 588547; active = well fitted inhibition curve with a large enough effect in the signal ratio, with a control signal flat, not every such curve was filed as active; the % refers to the signal ratio;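 also: cells stimulated with 0.4 nM T3 agonist during compound exposure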); settings: TR-UAS-bla HEK293, beta-lactamase ratio, antagonist mode, 18 h
# In short: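 TR-UAS-bla GripTite HEK293 cells in 2% charcoal/dextran FBS medium; compounds 0.59 nM to 92 uM with T3 at 0.4nM final, 18 h at 37 C. Beta-lactamase read by CCF4 fluorescence (460/530 nm); Hill fits gave IC50 and efficacy.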
# [14] = qHTS assay for small molecule agonists of the antioxidant response element (ARE) signaling pathway (AID 651741; active = well fitted activation curve with a large enough effect in the signal ratio; the % refers to the signal ratio; also: potency is read from the fitted curve at half-maximal effect); settings: HepG2 ARE-bla reporter, beta-lactamase FRET ratio, 16 h
# In short: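 Stably integrated ARE-beta-lactamase reporter HepG2 cells; 16 h compound incubation, 37 C; LiveBLAzer FRET substrate 2 h at room temperature; fluorescence intensity.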
# [15] = target: Glutaminase kidney isoform, mitochondrial (Homo sapiens) (UniProt O94925); experiment: qHTS for Inhibitors of Glutaminase (GLS): LOPAC Validation (AID 624146);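 also: glutamate product detected by oxidase and peroxidase coupled Amplex red fluorescence gain; nearly all actives have a fitted effect of over 60% in size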
# In short: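 Glutamate formation by hKGA was monitored fluorometrically using coupled glutamate oxidase, HRP and Amplex Red. Substrate was added as 1 mM L-glutamine solution; incubation was 30 min at RT after an initial read.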
# [16] = qHTS of Trypanosoma Brucei Inhibitors: LOPAC Validation (AID 624147)
# In short: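 Readout: single end-point luminescence (Kinase-Glo Plus, 10 min). Reaction conditions were TbPYK/substrate plus 130 uM ADP, 45 min at RT, pH 7.2 TEA buffer. No-enzyme wells served as controls, and data were normalized before concentration-response fitting.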
# [17] = target: Glucagon-like peptide 1 receptor (Homo sapiens) (UniProt P43220); experiment: qHTS of GLP-1 Receptor Agonists: LOPAC Validation (AID 624148);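 also: higher luminescence signal means agonism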
# In short: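 HEK293 cells stably co-expressing GLP-1R and a cAMP-responsive luciferase reporter, plated 12 hours before compound, then incubated 4-6 hr at 37 deg C. Luminescence read 12 min after detection reagent.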
# [18] = qHTS of Nrf2 Activators: LOPAC Validation (AID 624149)
# In short: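 Luciferase signal from ARE activation, read with Steady-Glo after 30 min at room temperature. Compounds were pin-transferred onto AREc32_Fluc cells (1000/well, OPTI-MEM/5% FBS, seeded overnight) and left 24 hr at 37 deg C.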
# [19] = HTS Assay for Allosteric Antagonists of the Human D2 Dopamine Receptor: Hit Validation in HTRF (AID 624455);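 also: stable D1 dopamine receptor cell line scored for blocking the D1 response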
# In short: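 Inhibition of the D1-mediated response was measured by HTRF. Cells used were a line stably expressing the D1 dopamine receptor.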
# Chain of Voltage-gated inwardly rectifying potassium channel KCNH2 (Homo sapiens) (Q12809 whole entry, looked up): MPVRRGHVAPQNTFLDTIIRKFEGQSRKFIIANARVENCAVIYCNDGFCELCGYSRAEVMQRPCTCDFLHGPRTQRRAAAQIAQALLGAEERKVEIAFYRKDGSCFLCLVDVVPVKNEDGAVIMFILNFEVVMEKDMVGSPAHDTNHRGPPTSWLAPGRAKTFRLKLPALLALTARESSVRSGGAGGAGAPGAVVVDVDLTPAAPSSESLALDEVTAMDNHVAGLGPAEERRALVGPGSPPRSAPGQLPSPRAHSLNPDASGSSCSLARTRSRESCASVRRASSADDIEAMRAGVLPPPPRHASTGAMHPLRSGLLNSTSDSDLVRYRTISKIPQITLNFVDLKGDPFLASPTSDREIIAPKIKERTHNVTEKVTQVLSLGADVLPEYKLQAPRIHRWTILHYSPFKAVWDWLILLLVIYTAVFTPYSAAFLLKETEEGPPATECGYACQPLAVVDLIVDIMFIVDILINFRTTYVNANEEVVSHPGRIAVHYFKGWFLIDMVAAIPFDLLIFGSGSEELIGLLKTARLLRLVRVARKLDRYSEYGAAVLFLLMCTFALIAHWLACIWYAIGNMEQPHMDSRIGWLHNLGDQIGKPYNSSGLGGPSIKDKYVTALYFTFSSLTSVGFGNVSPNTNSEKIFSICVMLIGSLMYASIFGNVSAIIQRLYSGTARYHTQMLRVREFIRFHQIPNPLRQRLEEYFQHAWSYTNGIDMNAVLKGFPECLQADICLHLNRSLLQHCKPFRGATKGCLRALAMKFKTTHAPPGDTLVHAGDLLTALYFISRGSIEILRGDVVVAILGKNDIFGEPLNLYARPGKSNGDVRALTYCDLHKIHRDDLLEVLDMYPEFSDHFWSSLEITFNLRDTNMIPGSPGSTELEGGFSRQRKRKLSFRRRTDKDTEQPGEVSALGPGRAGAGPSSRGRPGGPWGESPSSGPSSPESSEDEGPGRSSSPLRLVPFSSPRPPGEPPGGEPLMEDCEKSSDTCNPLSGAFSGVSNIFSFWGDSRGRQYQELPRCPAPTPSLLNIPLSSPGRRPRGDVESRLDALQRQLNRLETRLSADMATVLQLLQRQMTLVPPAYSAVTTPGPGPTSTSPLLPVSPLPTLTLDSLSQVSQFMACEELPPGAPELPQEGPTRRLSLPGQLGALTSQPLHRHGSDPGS
# Chain of Luciferin 4-monooxygenase (Photinus pyralis) (P08659 whole entry, looked up): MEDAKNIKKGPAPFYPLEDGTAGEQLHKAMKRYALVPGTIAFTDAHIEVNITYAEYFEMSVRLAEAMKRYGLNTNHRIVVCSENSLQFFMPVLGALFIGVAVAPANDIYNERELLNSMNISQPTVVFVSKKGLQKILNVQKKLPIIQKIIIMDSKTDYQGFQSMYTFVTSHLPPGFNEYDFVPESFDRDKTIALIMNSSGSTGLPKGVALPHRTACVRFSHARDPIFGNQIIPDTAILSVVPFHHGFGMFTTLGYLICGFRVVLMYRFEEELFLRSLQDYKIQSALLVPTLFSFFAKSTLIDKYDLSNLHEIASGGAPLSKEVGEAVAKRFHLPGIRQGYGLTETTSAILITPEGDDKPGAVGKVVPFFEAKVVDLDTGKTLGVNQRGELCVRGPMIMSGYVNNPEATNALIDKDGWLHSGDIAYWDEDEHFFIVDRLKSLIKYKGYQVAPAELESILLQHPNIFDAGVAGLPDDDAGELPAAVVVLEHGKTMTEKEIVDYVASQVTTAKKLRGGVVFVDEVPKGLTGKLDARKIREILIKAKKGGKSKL
# Chain of Retinoic acid receptor RXR-alpha (Homo sapiens) (P19793 whole entry, looked up): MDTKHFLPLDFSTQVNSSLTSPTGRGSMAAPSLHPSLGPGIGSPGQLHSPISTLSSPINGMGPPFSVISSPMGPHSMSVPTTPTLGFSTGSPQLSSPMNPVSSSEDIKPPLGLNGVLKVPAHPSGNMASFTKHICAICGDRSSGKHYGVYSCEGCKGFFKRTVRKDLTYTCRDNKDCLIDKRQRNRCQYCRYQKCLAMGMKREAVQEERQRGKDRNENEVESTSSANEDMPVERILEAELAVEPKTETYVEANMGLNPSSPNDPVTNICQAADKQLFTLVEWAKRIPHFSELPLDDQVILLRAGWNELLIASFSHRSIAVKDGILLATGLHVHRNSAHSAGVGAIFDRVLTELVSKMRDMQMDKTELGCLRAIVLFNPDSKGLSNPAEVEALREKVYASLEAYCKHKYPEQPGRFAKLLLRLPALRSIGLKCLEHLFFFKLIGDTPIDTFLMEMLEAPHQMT
# Chain of Glucagon-like peptide 1 receptor (Homo sapiens) (P43220 whole entry, looked up): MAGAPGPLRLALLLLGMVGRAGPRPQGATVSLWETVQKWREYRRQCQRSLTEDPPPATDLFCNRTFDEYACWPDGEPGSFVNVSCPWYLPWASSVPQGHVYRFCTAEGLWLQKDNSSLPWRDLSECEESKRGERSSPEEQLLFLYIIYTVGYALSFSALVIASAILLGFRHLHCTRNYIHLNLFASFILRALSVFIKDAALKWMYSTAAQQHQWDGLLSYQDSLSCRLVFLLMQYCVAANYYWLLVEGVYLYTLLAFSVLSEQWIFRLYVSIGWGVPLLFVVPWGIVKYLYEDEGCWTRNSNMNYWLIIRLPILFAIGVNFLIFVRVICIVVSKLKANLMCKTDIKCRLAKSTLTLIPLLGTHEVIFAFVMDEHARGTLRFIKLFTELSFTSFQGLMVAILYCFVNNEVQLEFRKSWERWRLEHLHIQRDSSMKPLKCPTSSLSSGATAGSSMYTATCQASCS
# Chain of Thyroid hormone receptor beta (Homo sapiens) (P10828 whole entry, looked up): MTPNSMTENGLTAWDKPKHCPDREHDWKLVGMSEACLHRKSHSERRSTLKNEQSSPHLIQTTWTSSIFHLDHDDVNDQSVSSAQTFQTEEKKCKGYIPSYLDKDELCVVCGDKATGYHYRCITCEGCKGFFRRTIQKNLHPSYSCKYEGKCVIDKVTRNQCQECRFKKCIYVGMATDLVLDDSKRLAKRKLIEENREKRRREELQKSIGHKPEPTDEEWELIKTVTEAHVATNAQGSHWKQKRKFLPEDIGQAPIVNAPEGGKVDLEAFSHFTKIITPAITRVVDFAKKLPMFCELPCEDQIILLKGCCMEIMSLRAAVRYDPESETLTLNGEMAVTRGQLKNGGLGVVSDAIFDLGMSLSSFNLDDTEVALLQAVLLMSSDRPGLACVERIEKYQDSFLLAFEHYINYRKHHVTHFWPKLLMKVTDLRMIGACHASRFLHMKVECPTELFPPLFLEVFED
# Chain of Glutaminase kidney isoform, mitochondrial (Homo sapiens) (O94925 whole entry, looked up, canonical isoform): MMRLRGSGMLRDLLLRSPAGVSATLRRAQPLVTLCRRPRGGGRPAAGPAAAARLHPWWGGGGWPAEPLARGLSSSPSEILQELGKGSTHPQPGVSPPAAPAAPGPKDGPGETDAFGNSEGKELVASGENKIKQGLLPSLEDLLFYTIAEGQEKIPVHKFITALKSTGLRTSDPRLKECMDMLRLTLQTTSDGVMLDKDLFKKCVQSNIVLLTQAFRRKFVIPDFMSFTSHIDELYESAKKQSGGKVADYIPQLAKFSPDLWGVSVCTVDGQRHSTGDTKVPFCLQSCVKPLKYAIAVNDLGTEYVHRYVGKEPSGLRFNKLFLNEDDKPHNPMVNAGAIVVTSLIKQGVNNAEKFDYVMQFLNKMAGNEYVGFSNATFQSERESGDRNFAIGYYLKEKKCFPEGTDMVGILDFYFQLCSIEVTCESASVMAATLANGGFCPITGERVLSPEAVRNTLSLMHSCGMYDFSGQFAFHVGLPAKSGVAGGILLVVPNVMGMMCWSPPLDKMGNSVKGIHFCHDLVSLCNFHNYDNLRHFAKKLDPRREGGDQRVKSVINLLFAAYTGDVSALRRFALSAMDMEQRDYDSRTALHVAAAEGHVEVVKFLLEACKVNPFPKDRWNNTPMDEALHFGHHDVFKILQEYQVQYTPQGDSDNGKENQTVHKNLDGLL
smiles,measurement,setting,value
COc1c(N2C[C@@H]3CCCN[C@H]3C2)c(F)cc2c(=O)c(C(=O)O)cn(C3CC3)c12,Potency,[1],inactive
same,Potency,[2],inactive
same,outcome,[3],inactive
same,Potency,[4],inactive
CCC[C@H](NC(=O)C(C#N)=Cc1cccc(Br)n1)c1ccccc1,Potency,[5],2.96 µM (active)
same,outcome,[6],inactive
same,Potency,[7],2.11 µM (active)
same,viability (% of control),[8],3.01%
same,"viability, percent of control",[9],2.62%
Nc1ccn([C@@H]2CS[C@H](CO)O2)c(=O)n1,Potency,[1],inactive
same,Potency,[2],inactive
same,outcome,[3],inactive
same,Potency,[4],inactive
Cc1cn(-c2cc(NC(=O)c3ccc(C)c(Nc4nccc(-c5cccnc5)n4)c3)cc(C(F)(F)F)c2)cn1,Potency,[5],9.35 µM (active)
same,outcome,[6],inactive
same,Potency,[7],2.11 µM (active)
same,viability (% of control),[8],17.5%
same,"viability, percent of control",[9],14.5%
COC(=O)C[C@](O)(CCCC(C)(C)O)C(=O)O[C@@H]1C(OC)=C[C@]23CCCN2CCc2cc4c(cc2[C@H]13)OCO4,Potency,[1],inactive
same,Potency,[2],inactive
same,outcome,[3],inactive
CN1c2cc(O)c(N=NC(N)=O)cc2CC1S(=O)(=O)O (stereo unspecified),Potency,[1],inactive
same,Potency,[2],inactive
same,outcome,[3],inactive
same,Potency,[4],inactive
same,Potency,[10],inactive
O=C(O)CO.[NH2-].[NH2-].[Pt+2],Potency,[1],inactive
same,Potency,[2],inactive
same,outcome,[3],inactive
same,Potency,[4],inactive
CN1CCC(CNc2ccc3ncc(-c4cccc(OC(F)(F)F)c4)n3n2)CC1,Potency,[5],26.4 µM (active)
same,outcome,[6],inactive
same,Potency,[7],23.7 µM (active)
same,viability (% of control),[8],4.73%
same,"viability, percent of control",[9],3.91%
CC[C@H]1CN2CCc3cc(OC)c(OC)cc3[C@H]2C[C@@H]1C[C@@H]1NCCc2cc(OC)c(OC)cc21,Potency,[2],inactive
same,outcome,[3],inactive
CC(C)(O)CCc1ccc(OCc2cc(-c3cccc(OC(F)F)c3)c3ncccc3c2)cc1,Potency,[5],inactive
same,outcome,[6],inactive
same,Potency,[7],23.7 µM (active)
same,viability (% of control),[8],60.9%
same,"viability, percent of control",[9],7.17%
CC=CC1=C(C(=O)O)N2C(=O)[C@H](NC(=O)[C@H](N)c3ccc(O)cc3)[C@@H]2SC1,Potency,[1],inactive
same,Potency,[2],inactive
same,outcome,[3],inactive
same,Potency,[4],inactive
CC(=O)SC[C@@H](C)C(=O)N1CCC[C@H]1C(=O)N[C@@H](Cc1ccccc1)C(=O)O,Potency,[2],inactive
same,outcome,[6],inactive
same,Potency,[7],8.41 µM (active)
same,viability (% of control),[8],104%
same,"viability, percent of control",[9],97.5%
same,Potency,[11],inactive
Nc1ccn([C@@H]2O[C@H](CO)[C@H](O)C2(F)F)c(=O)n1,Potency,[1],inactive
same,Potency,[2],inactive
same,Potency,[4],inactive
same,Potency,[10],562 nM (active)
C=C1C(=CC=C2CCC[C@]3(C)[C@@H]([C@H](C)C=C[C@H](C)C(C)C)CC[C@@H]23)C[C@@H](O)C[C@@H]1O,Potency,[2],inactive
same,Potency,[7],21.1 µM (active)
O=C(O)CCCc1c[nH]c2ccccc12,max response,[12],6.54% (inactive)
same,activity change % (negative = inhibition),[13],3.26% (inactive)
same,Potency,[14],61.1 µM (active)
O=c1c2ccccc2nc2n1CCc1c-2[nH]c2ccccc12,Potency,[1],inactive
same,outcome,[15],inactive
same,outcome,[16],inactive
same,outcome,[17],inactive
same,outcome,[18],inactive
same,outcome,[19],inactive
COC(=O)[C@]12CCC(C)(C)C[C@@H]1[C@@H]1C(=O)C=C3[C@@]4(C)C=C(C#N)C(=O)C(C)(C)[C@@H]4CC[C@@]3(C)[C@]1(C)CC2,Potency,[5],1.32 µM (active)
same,outcome,[6],inactive
same,Potency,[7],0.595 µM (active)
Nc1ccccc1NC(=O)c1ccc(CNC(=O)OCc2cccnc2)cc1,Potency,[5],inactive
same,outcome,[6],inactive
same,Potency,[7],inactive
same,viability (% of control),[8],4.84%
same,"viability, percent of control",[9],4.18%
COc1ccc(CC2c3cc(OC)c(OC)cc3CC[N+]2(C)CCC(=O)OCCCCCOC(=O)CC[N+]2(C)CCc3cc(OC)c(OC)cc3C2Cc2ccc(OC)c(OC)c2)cc1OC (stereo unspecified),Potency,[1],inactive
Nc1ccc(S(=O)(=O)Nc2ncccn2)cc1,Potency,[1],inactive
same,outcome,[3],inactive
same,Potency,[4],6.91 µM (active)
same,Potency,[10],inactive
O=c1[nH]c(=O)n(C2CCCO2)cc1F (stereo unspecified),Potency,[2],inactive
same,outcome,[3],inactive
same,Potency,[4],inactive
same,Potency,[10],inactive
C[C@H]1C[C@@H]2[C@@H]([C@@H](O)C[C@@]3(C)[C@H]2CC[C@]3(O)C(=O)CO)[C@@]2(C)C=CC(=O)C=C12,Potency,[1],inactive
same,Potency,[2],inactive
same,outcome,[3],inactive
same,Potency,[4],inactive
same,Potency,[10],inactive
Cc1cccc(C=NNc2cc(N3CCOCC3)nc(OCCc3ccccn3)n2)c1,Potency,[5],inactive
same,outcome,[6],inactive
same,Potency,[7],21.1 µM (active)
same,viability (% of control),[8],0.274%
same,"viability, percent of control",[9],0.729%
CC(NCc1ccc2c(c1)nc(NC(=O)c1ccc(-c3cn[nH]c3)s1)n2CC(C)(C)O)C(C)(C)C (stereo unspecified),Potency,[5],0.332 µM (active)
same,outcome,[6],inactive
same,Potency,[7],0.0266 µM (active)
same,viability (% of control),[8],1.7%
same,"viability, percent of control",[9],1.76%
CCOc1cc2ncc(C#N)c(Nc3ccc(F)c(Cl)c3)c2cc1NC(=O)C=CCN(C)C,Potency,[5],20.9 µM (active)
same,outcome,[6],inactive
same,Potency,[7],11.9 µM (active)
same,viability (% of control),[8],-0.0881%
same,"viability, percent of control",[9],2.39%
CC=C1NC(=O)[C@H]2CSSCCC=C[C@H](CC(=O)N[C@H](C(C)C)C(=O)N2)OC(=O)[C@H](C(C)C)NC1=O,Potency,[5],0.0935 µM (active)
same,outcome,[6],inactive
same,Potency,[7],inactive
same,viability (% of control),[8],4.33%
same,"viability, percent of control",[9],3.6%
CN[C@H]1CCc2cc(OC)c(OC)c(OC)c2-c2ccc(OC)c(=O)cc21,Potency,[1],inactive
COC(=O)C1=C(C)NC(C)=C(C(=O)OCCN2CCN(C(c3ccccc3)c3ccccc3)CC2)C1c1cccc([N+](=O)[O-])c1 (stereo unspecified),Potency,[1],3.98 µM (active)
same,Potency,[2],inactive
CC(C)(C)c1cnc(CSc2cnc(NC(=O)C3CCNCC3)s2)o1,Potency,[5],0.166 µM (active)
same,outcome,[6],inactive
same,Potency,[7],0.0473 µM (active)
same,viability (% of control),[8],3.42%
same,"viability, percent of control",[9],36.4%
CC(C)(C)NC(=O)[C@H]1CN(Cc2cccnc2)CCN1C[C@@H](O)C[C@@H](Cc1ccccc1)C(=O)N[C@H]1c2ccccc2C[C@H]1O,Potency,[1],inactive
same,Potency,[2],inactive
same,Potency,[4],36.1 µM (active)
same,Potency,[10],inactive
